Records with an inconclusive call do not appear. Calls of active or inactive are those of the source. Unless noted, cut-off not given; nearly all actives show AC50 up to about 26 µM.
Key:
[1] = viability loss in pontine glioma line – cell-based, SU-DIPG-XVII, MIPE5.0, CellTiter-Glo, qHTS, dose response (AID 1347060); conditions: CellTiter-Glo ATP luminescence;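 on AC50: cells exposed to compound for 48 hours before viability readout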
[2] = viability loss in pontine glioma line – cell-based, SU-DIPG-XXV, MIPE5.0, CellTiter-Glo, qHTS, dose response (AID 1347065); conditions: CellTiter-Glo ATP luminescence;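 further: cells exposed to compound for 48 hours before ATP readout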
[3] = JHH-DIPG-1 glioma cell viability, MIPE5.0 library, CellTiter-Glo luminescence, qHTS (AID 1347067); conditions: JHH-DIPG-1 glioma viability, CellTiter-Glo ATP luminescence;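 further: cells exposed to compound for 48 hours before readout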
[4] = growth inhibition of DIPG cells – cell-based, MIPE5.0 library, qHTS (AID 1347068; cut-off not given, nearly all actives have IC50 up to about 30 µM;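 on IC50: cells exposed to compound for 48 hours before viability readout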); conditions: SU-DIPG-XXV viability
[5] = viability loss with induced miR-34 in A549 – imaging, A549 dox-inducible miR-34, nuclei and caspase counts, primary screen (AID 1347080;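 active means compounds whose cell count with miR-34 switched on is under 0.7 times the count with it off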); conditions: A549 miR-34 inducible, Hoechst nuclei count, 48 h
[6] = MELAS cybrid and Rieske KO viability enhancers – cell-based, MELAS cybrids, Rieske KO mouse fibroblasts, CellTiter-Glo, primary screen (AID 1508586;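 active means mean z-score across replicates of 1.96 or higher in either the MELAS or the Rieske mutant cell line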;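 further: z relative to plate mean and SD of compound and empty wells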); conditions: low glucose

Cn1cc(-c2c[nH]c3ncnc(N4CCOCC4)c23)cn1
inactive: outcome [1] | outcome [2] | outcome [3] | outcome [4]

Cc1cnc(NC(=O)c2cc(Oc3cnc(C(=O)N(C)C)nc3)c3cc(C)oc3c2)cn1
inactive: outcome [1] | outcome [2] | outcome [3] | outcome [4]

C[C@H]1CNC(=O)c2cnn3ccc(nc23)N[C@H](C)c2cc(F)ccc2O1
active: AC50 [1] 1.05 µM | AC50 [2] 0.934 µM | AC50 [3] 1.48 µM | IC50 [4] 2.95 µM

Cc1cc(Nc2cc(N)ncn2)c(=O)n2c1C(=O)NC21CCCCC1
inactive: outcome [1] | outcome [2] | outcome [3] | outcome [4]

Cc1cc(C)c(S(=O)(=O)N(CCc2cccc(Br)c2)Cc2ccc(-c3cccc(S(C)(=O)=O)c3)cc2)c(C)c1
inactive: outcome [1] | outcome [2] | outcome [3] | outcome [4]

FC(F)(F)c1ccc(CNc2ccc(Cc3c[nH]c4ncccc34)cn2)cc1
active: AC50 [1] 16.6 µM | AC50 [2] 20.9 µM | AC50 [3] 18.6 µM
inactive: outcome [4]

COc1cc2c(NC3CCN(C)CC3)nc(N3CCCN(C)CC3)nc2cc1OCCCN(C)C
inactive: outcome [1] | outcome [2] | outcome [3] | outcome [4]

CC(=O)N1CCN(c2ccc(NC(=O)Cc3cnc(-c4ccnc(F)c4)c(C)c3)nc2)CC1
inactive: outcome [1] | outcome [2] | outcome [3] | outcome [4]

O=C(NCC(=O)N1CC[C@H](NC2CCC(O)(c3ccc(-c4ncccn4)cn3)CC2)C1)c1cccc(C(F)(F)F)c1 (stereo partly drawn)
inactive: outcome [1] | outcome [2] | outcome [3] | outcome [4]

CCCNC(=O)c1cn2ncnc(Nc3cc(C(=O)NC4CC4)ccc3C)c2c1C
inactive: outcome [1] | outcome [2] | outcome [3] | outcome [4]

CCOc1cc(C(=O)N2CCC(N3CCN(C)CC3)CC2)ccc1Nc1ncc2c(n1)N(C1CCCC1)c1ccccc1C(=O)N2C
active: AC50 [1] 23.5 µM | AC50 [2] 20.9 µM | AC50 [3] 26.3 µM | IC50 [4] 20.9 µM

COc1cc(-c2cn(C)c(=O)c3cnccc23)c(OC)cc1CN(C)C
inactive: outcome [1] | outcome [2] | outcome [3] | outcome [4]

CCn1c(=O)c(-c2ccc(Cl)cc2Cl)cc2cnc(Nc3ccc(N4CCNCC4)c(F)c3)nc21
active: AC50 [1] 0.59 µM | AC50 [2] 0.59 µM
inactive: outcome [3] | outcome [4]

CCN(CC)CCCC[C@H](NC(=O)[C@H](CC(C)C)NC(=O)[C@H](C)NC(=O)[C@H](Cc1ccccc1)NC(=O)c1ccc(C(C)(C)C)cc1)C(=O)N[C@@H](CO)C(=O)OC
inactive: outcome [1] | outcome [2] | outcome [3] | outcome [4]

CC[C@@H](Oc1cccc(CN(CCCOc2ccc(OC)cc2)c2nc3ccccc3o2)c1)C(=O)O
inactive: outcome [1] | outcome [2] | outcome [3] | outcome [4]

O=C1OC2(CCC(C(=O)Nc3ccn(-c4ccccc4F)n3)CC2)c2cnccc21 (stereo not drawn)
inactive: outcome [1] | outcome [2] | outcome [3] | outcome [4]

COc1cc2c(cc1OC)CN(CCc1ccc(-n3nnc(-c4cc(OC)c(OC)cc4NC(=O)c4cc(=O)c5ccccc5o4)n3)cc1)CC2
inactive: outcome [1] | outcome [2] | outcome [3] | outcome [4]

Cc1cc(N2CCOCC2)ccc1Nc1nc(NC2CCCCC2)c2[nH]cnc2n1
-2.79: z-score ([6]; Rieske KO mouse fibroblast survival, CellTiter-Glo 72 h)
3720: cell count ([5]; measured here: total cells with miR-34 induction, stronger effect = lower value)
4100: cell count ([5]; measured here: total cells without miR-34 induction)
0.505: fold change ([5]; measured here: relative caspase fold change +Dox/-Dox)
active: AC50 [1] 2.35 µM | AC50 [2] 7.42 µM | AC50 [3] 14.8 µM | IC50 [4] 20.9 µM
inactive: fold change ([5]; stronger effect = lower value, cell number ratio, induced over uninduced) 0.907 | z-score ([6]; MELAS cybrid survival, CellTiter-Glo 48 h, stronger effect = higher value) -0.538

Source: PubChem BioAssay
